Results taken from PubChem BioAssay (EPA / NIEHS).
Calls of active or inactive are those of the source. How the source made its calls: active means hit-call score of the fitted dose curve at least 0.9, where 1 is the maximum; inactive means score below 0.9.

Columns and labels:
[1] = CEETOX_H295R_OHPREG: CeeTox H295R High-throughput Steroidogenesis Assay for OH-Pregnenolone (OHPREG) (AID 2283434); conditions: actives raise or lower the signal
Outline: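 H295R cells pre-stimulated 48 h with 10 uM forskolin, then exposed 48 h to chemical in 0.1% DMSO. 17alpha-hydroxypregnenolone in medium quantified by MTBE extraction and HPLC-MS/MS; bidirectional fit versus DMSO, viability checked by MTT.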

[2] = CEETOX_H295R_CORTIC: CeeTox H295R High-throughput Steroidogenesis Assay for Corticosterone (CORTIC) (AID 2283437); conditions: actives raise or lower the signal;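 further: corticosterone secreted into medium quantified by mass spectrometry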
Outline: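 H295R adrenal cells prestimulated 48 hours with 10 uM forskolin, then exposed 48 hours to chemical in 0.1% DMSO. Corticosterone in medium measured by HPLC-MS/MS after MTBE extraction; MTT viability in the same wells; bidirectional fit versus DMSO.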

[3] = CEETOX_H295R_CORTISOL: CeeTox H295R High-throughput Steroidogenesis Assay for Cortisol (AID 2283438); conditions: actives raise or lower the signal;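 further: cortisol secreted into medium quantified by LC-MS/MS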
Outline: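 Forskolin-primed H295R cells (10 uM, 48 h) treated 48 h with test chemical in 0.1% DMSO. Cortisol in medium quantified by MTBE extraction and HPLC-MS/MS; bidirectional fit vs DMSO, MTT viability in same wells.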

[4] = CEETOX_H295R_DOC: CeeTox H295R High-throughput Steroidogenesis Assay for DOC (AID 2283439); conditions: actives raise or lower the signal
Outline: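 H295R cells prestimulated 48 h with 10 uM forskolin, then exposed 48 h to test chemical (0.1% DMSO final). Medium 11-deoxycorticosterone measured by HPLC-MS/MS after MTBE extraction; bidirectional fit vs DMSO, viability checked by MTT in same wells.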

[5] = CEETOX_H295R_ESTRADIOL: CeeTox H295R High-throughput Steroidogenesis Assay for Estradiol (AID 2283440); conditions: actives raise or lower the signal;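 further: estradiol secreted into medium quantified by LC-MS/MS after dansyl derivatisation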
Outline: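 Readout is estradiol in conditioned medium, quantified by reverse-phase HPLC-MS/MS against a 7-point standard curve. Cells: H295R, forskolin-stimulated, then dosed 48 h in 0.1% DMSO; activity fitted in both directions relative to DMSO.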

[6] = CEETOX_H295R_ESTRONE: CeeTox H295R High-throughput Steroidogenesis Assay for Estrone (AID 2283441); conditions: actives raise or lower the signal;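 further: estrone secreted into medium measured by LC-MS/MS after dansyl derivatization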
Outline: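 H295R cells prestimulated 48 h with 10 uM forskolin, then exposed 48 h to chemicals in 0.1% DMSO final; estrone in medium extracted with MTBE, dansyl-derivatized, quantified by HPLC-MS/MS; bidirectional fitting versus DMSO, viability by MTT.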

[7] = CEETOX_H295R_PROG: CeeTox H295R High-throughput Steroidogenesis Assay for Progesterone (PROG) (AID 2283442); conditions: actives raise or lower the signal
Outline: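 Measured analyte is progesterone secreted by H295R cells at 48 h of chemical treatment, following 10 uM forskolin priming. Quantitation used HPLC-MS/MS against a 7-point standard curve; cytotoxicity was checked by MTT absorbance.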

[8] = read-out: Tumor necrosis factor receptor superfamily member 6 (Homo sapiens) (UniProt P25445); assay: LTEA_HepaRG_FAS: Life Technologies and Expression Analysis (LTEA) Assay for Fas cell surface death receptor (FAS) using HepaRG (AID 2283447); conditions: mRNA level, 48 h; actives raise or lower the signal
Outline: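 Differentiated HepaRG cells in serum-free induction medium were exposed 48 h to 8 half-log concentrations up to 100 uM in 0.5% DMSO, in duplicate. FAS mRNA was measured by qRT-PCR normalised to ACTB, GAPDH and POLR2A; bidirectional fit versus DMSO.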

[9] = read-out: Fatty acid synthase (Homo sapiens) (UniProt P49327); assay: LTEA_HepaRG_FASN: Life Technologies and Expression Analysis (LTEA) Assay for Fatty Acid Synthase (FASN) using HepaRG (AID 2283448); conditions: mRNA level, 48 h; actives raise or lower the signal
Outline: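 Differentiated HepaRG cells in serum-free induction medium exposed 48 h in duplicate to eight half-log concentrations, top 100 uM, 0.5% DMSO. FASN mRNA by qRT-PCR normalised to ACTB, GAPDH, POLR2A; bidirectional fit versus DMSO.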

[10] = read-out: Cyclin D2 (CCND2), CCND2 (gene 894); assay: LTEA_HepaRG_CCND2: Life Technologies and Expression Analysis (LTEA) Assay for Cyclin D2 (CCND2) using HepaRG (AID 2283449); conditions: mRNA level, 48 h; actives raise or lower the signal;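 further: CCND2 transcript measured by TaqMan qRT-PCR and normalised to three housekeeping genes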
Outline: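 Chemicals in 0.5% DMSO, eight half-log concentrations from 100 uM top, were applied in duplicate for 48 h to human HepaRG cells in serum-free induction medium. CCND2 mRNA by TaqMan qRT-PCR, normalised to ACTB/GAPDH/POLR2A; bidirectional fit versus DMSO.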

[11] = read-out: Cyclin Dependent Kinase Inhibitor 1A (CDKN1A), CDKN1A (gene 1026); assay: LTEA_HepaRG_CDKN1A: Life Technologies and Expression Analysis (LTEA) Assay for Cyclin Dependent Kinase Inhibitor 1A (CDKN1A) using HepaRG (AID 2283450); conditions: mRNA level, 48 h; actives raise or lower the signal
Outline: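 Gain or loss of CDKN1A transcript is scored by bidirectional fitting against 0.5% DMSO vehicle. Human HepaRG cultures receive chemicals for 48 h across an 8-point series peaking at 100 uM; expression comes from qRT-PCR.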

[12] = read-out: catalase (CAT), CAT (gene 847); assay: LTEA_HepaRG_CAT: Life Technologies and Expression Analysis (LTEA) Assay for catalase (CAT) using HepaRG (AID 2283452); conditions: mRNA level, 48 h; actives raise or lower the signal;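 on AC50: TaqMan qRT-PCR signal normalized to ACTB GAPDH and POLR2A housekeeping genes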
Outline: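 HepaRG cells in serum-free induction medium, 0.5% DMSO vehicle, exposed 48 h in duplicate over 8 half-log concentrations from 100 uM. CAT mRNA measured by qRT-PCR, normalized to ACTB, GAPDH, POLR2A; bidirectional fit versus DMSO.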

[13] = read-out: flavin-containing dimethylaniline monooxygenases 3 (FMO3), FMO3 (gene 2328); assay: LTEA_HepaRG_FMO3: Life Technologies and Expression Analysis (LTEA) Assay for flavin-containing dimethylaniline monooxygenases 3 (FMO3) using HepaRG (AID 2283453); conditions: mRNA level, 48 h; actives raise or lower the signal;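 on AC50: differentiated human HepaRG liver cells in serum-free induction medium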
Outline: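 Differentiated HepaRG cells in serum-free induction medium, exposed 48 h in duplicate to 8 half-log concentrations up to 100 uM in 0.5% DMSO. FMO3 mRNA by qRT-PCR, normalized to ACTB, GAPDH, POLR2A; bidirectional fit vs DMSO.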

[14] = read-out: Cytochrome P450 (CYP1A1), CYP1A1 (gene 1543); assay: LTEA_HepaRG_CYP1A1: Life Technologies and Expression Analysis (LTEA) Assay for Cytochrome P450 (CYP1A1) using HepaRG (AID 2283454); conditions: mRNA level, 48 h; actives raise or lower the signal
Outline: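 Using HepaRG cultures with 0.5% DMSO as vehicle, eight-concentration exposures (max 100 uM) lasted 48 h. Transcript levels were measured by TaqMan qRT-PCR and normalized to ACTB, GAPDH and POLR2A.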

[15] = read-out: CFLAR gene, CFLAR (gene 8837); assay: LTEA_HepaRG_CFLAR: Life Technologies and Expression Analysis (LTEA) Assay for CFLAR gene using HepaRG (AID 2283455); conditions: mRNA level, 48 h; actives raise or lower the signal
Outline: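 Differentiated HepaRG cells in serum-free induction medium were exposed 48 h in duplicate to eight half-log concentrations up to 100 uM in 0.5% DMSO; mRNA measured by TaqMan qRT-PCR, normalized to ACTB, GAPDH, POLR2A; bidirectional fitting versus DMSO.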

[16] = read-out: Forkhead box O1 (FOXO1), FOXO1 (gene 2308); assay: LTEA_HepaRG_FOXO1: Life Technologies and Expression Analysis (LTEA) Assay for Forkhead box O1 (FOXO1) using HepaRG (AID 2283456); conditions: mRNA level, 48 h; actives raise or lower the signal
Outline: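 Differentiated HepaRG cells, in serum-free induction medium with 0.5% DMSO, exposed 48 h in duplicate to 8-point half-log series from 100 uM. FOXO1 mRNA measured by TaqMan qRT-PCR, normalized to ACTB, GAPDH, POLR2A; bidirectional fit versus DMSO.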

[17] = read-out: Cyclin D1 (CCND1), CCND1 (gene 595); assay: LTEA_HepaRG_CCND1: Life Technologies and Expression Analysis (LTEA) Assay for Cyclin D1 (CCND1) using HepaRG (AID 2283451); conditions: mRNA level, 48 h; actives raise or lower the signal
Outline: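 Expression change is measured by qRT-PCR in HepaRG cells after 48 h treatment across eight concentrations topping at 100 uM, with duplicate wells and DMSO (0.5%) serving as baseline for bidirectional fitting.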

[18] = read-out: growth arrest and DNA damage 45 (GADD45A), GADD45A (gene 1647); assay: LTEA_HepaRG_GADD45A: Life Technologies and Expression Analysis (LTEA) Assay for growth arrest and DNA damage 45 (GADD45A) using HepaRG (AID 2283458); conditions: mRNA level, 48 h; actives raise or lower the signal
Outline: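 Differentiated HepaRG cells exposed 48 h in serum-free induction medium to 8 concentrations, top 100 uM in half-log steps, 0.5% DMSO. GADD45A mRNA quantified by qRT-PCR, normalized to ACTB, GAPDH and POLR2A; bidirectional fit versus DMSO.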

Measured: AC50

Sequence of Fatty acid synthase (Homo sapiens) (P49327 whole entry, looked up): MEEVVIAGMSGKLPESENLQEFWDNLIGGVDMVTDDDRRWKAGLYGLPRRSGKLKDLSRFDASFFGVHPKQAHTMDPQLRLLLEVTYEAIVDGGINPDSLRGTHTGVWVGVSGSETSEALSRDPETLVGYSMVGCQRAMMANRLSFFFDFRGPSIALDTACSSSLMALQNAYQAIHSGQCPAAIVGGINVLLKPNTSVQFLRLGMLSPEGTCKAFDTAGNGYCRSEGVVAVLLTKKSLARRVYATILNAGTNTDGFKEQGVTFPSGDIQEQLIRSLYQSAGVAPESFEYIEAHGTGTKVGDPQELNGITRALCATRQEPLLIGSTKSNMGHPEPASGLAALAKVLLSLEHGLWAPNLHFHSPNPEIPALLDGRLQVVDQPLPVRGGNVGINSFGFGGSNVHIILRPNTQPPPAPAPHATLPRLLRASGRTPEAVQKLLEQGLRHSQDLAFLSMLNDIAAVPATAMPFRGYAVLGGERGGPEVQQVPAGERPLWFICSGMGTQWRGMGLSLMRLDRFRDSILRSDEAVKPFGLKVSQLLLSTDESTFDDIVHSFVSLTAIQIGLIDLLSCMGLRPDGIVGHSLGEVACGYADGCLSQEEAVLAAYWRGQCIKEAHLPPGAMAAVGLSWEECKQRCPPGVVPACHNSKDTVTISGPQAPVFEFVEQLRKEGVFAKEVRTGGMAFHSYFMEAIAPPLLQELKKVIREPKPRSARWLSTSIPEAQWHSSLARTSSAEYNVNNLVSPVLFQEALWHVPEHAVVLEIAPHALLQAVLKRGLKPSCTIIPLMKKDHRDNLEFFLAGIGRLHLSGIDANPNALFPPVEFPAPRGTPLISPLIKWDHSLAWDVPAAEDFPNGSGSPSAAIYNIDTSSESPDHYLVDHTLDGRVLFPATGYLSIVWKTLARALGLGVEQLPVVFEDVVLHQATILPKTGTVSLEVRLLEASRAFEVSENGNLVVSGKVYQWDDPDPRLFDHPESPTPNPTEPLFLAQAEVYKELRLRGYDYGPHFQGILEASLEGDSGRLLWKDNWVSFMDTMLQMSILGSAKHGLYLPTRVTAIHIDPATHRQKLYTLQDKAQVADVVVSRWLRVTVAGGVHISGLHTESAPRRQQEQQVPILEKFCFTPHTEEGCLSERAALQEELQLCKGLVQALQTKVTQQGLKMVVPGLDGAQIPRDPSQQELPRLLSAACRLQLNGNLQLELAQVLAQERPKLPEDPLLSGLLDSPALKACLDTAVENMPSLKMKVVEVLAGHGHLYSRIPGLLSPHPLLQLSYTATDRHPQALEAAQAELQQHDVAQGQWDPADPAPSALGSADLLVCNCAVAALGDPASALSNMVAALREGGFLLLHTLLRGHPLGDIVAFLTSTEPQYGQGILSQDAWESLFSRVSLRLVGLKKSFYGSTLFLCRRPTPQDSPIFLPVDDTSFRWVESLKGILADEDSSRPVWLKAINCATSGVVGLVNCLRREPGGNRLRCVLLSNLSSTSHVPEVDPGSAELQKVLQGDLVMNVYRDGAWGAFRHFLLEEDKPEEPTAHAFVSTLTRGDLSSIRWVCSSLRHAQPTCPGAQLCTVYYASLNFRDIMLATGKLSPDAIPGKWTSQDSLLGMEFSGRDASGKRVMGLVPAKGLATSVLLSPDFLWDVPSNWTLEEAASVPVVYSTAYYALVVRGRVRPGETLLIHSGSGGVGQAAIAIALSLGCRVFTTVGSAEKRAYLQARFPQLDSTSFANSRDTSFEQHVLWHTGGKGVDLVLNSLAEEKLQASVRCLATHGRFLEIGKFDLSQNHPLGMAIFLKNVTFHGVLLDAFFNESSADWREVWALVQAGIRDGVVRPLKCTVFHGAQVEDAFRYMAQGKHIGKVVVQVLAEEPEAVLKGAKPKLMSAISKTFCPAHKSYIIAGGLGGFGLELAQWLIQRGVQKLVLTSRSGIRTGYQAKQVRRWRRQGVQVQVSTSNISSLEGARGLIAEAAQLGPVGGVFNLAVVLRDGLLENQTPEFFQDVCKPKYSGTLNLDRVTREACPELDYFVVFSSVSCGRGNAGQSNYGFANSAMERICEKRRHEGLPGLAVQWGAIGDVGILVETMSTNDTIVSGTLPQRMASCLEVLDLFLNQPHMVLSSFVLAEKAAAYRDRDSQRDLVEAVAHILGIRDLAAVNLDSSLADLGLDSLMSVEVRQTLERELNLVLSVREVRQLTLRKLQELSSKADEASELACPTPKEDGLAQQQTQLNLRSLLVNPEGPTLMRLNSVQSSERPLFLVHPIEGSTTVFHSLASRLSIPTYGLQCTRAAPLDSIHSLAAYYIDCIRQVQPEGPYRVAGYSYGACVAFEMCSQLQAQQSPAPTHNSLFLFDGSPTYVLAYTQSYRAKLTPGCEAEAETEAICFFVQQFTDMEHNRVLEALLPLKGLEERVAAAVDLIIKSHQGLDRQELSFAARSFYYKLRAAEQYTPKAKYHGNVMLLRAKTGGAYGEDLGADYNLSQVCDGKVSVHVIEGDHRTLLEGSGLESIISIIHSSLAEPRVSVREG

c1ccc(OP(Oc2ccccc2)Oc2ccccc2)cc1
inactive: [1] | [2] | [3] | [4] | [5] | [6] | [7] | [8] | [9] | [10] | [11] | [12] | [13] | [15] | [16]
active: [14] 77.3 µM

CCOc1ccc(C(C)(C)COCc2cccc(Oc3ccccc3)c2)cc1
inactive: [8] | [9] | [11] | [12] | [13] | [15] | [16]
active: [14] 41 µM

CC(Cl)(Cl)C(=O)O
inactive: [8] | [9] | [10] | [11] | [12] | [13] | [14] | [15] | [16]

CCCCCCCc1ccc(O)cc1
inactive: [8] | [9] | [11] | [12] | [13] | [14] | [15] | [16]

c1nc[nH]n1
active: [10] 0.0353 µM | [14] 0.146 µM
inactive: [8] | [9] | [11] | [12] | [13] | [15] | [16]

O=[N+]([O-])c1ccccc1
active: [14] 50 µM
inactive: [9] | [10] | [11] | [17] | [12] | [13] | [15] | [16]

ClC1=C(Cl)C2(Cl)C3C(Cl)C(Cl)CC3C1(Cl)C2(Cl)Cl (stereo not given)
inactive: [8] | [9] | [10] | [11] | [12] | [13] | [15] | [16]
active: [14] 33.4 µM

CSC(C)(C)C=NO
inactive: [8] | [9] | [11] | [12] | [13] | [14] | [15] | [16]

OCC1CO1 (stereo not given)
inactive: [8] | [9] | [10] | [11] | [12] | [13] | [14] | [15] | [16] | [18]

CCCCc1ccccc1
active: [14] 75.6 µM
inactive: [8] | [9] | [10] | [11] | [12] | [13] | [15] | [16]

Cc1ccc([N+](=O)[O-])cc1C
inactive: [8] | [9] | [10] | [11] | [12] | [13] | [15] | [16]
active: [14] 68.1 µM

[N-]=[N+]=[N-]
inactive: [8] | [9] | [10] | [14] | [15]
active: [11] 74.9 µM | [12] 82.9 µM | [13] 88.5 µM | [16] 76.1 µM

ClC(Cl)c1ccccc1
inactive: [8] | [9] | [10] | [11] | [12] | [13] | [15] | [16]
active: [14] 50 µM

CCCCN(CCCC)N=O
inactive: [8] | [9] | [10] | [11] | [12] | [13] | [14] | [15] | [16]

ClC(Cl)(Cl)c1ccccc1
inactive: [8] | [9] | [10] | [11] | [12] | [13] | [14] | [15] | [16]
